Consider 17 molecules from PubChem BioAssay.

Activity calls are given as the source filed them.

Assay [1] is described as follows: small molecules captured by biotinylated probe aFSTL3 – biochemical, small-molecule microarray, fluorescence 635/667, stem cell growth factor project, primary screen (AID 1064).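 Note: measures binding of the biotinylated anti-FSTL3 antibody to printed compounds.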 The following applies: higher = more signal.
A short description of assay [2]: binders from COS7 lysate, DM2A8 probe, primary screen, torsin A project, cell lysate, small-molecule microarray, fluorescence 635/667 (AID 1065). The settings on record: higher = more signal, COS7 lysate expressing mutant human TOR1A.
Assay [3] can be described thus: small molecules captured by biotinylated probe aFGF2 – biochemical, small-molecule microarray, fluorescence 635/667, stem cell growth factor project, primary screen (AID 1067).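 Note: measures binding of biotinylated aFGF2 protein to printed compounds on slides; z-score merges feature fluorescence and signal-to-noise across triplicate slides.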 The following applies: higher = more signal.
Assay [4] can be described thus: small molecules captured by biotinylated probe aFGF10 – biochemical, small-molecule microarray, fluorescence 635/667, stem cell growth factor project, primary screen (AID 1071).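 Note: score merges 667 nm spot intensity and signal to noise from triplicate slides.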 The following applies: higher = more signal.
Assay [5] addresses Neurogenic locus notch homolog protein 2 (Homo sapiens) (UniProt Q04721). Kind of assay: small molecules binding Notch2 protein – biochemical, small-molecule microarray, 635 nm fluorescence, stem cell growth factors, primary screen (AID 1073). The following applies: higher = more signal.
Assay [6] has as its target Pro-neuregulin-1, membrane-bound isoform (Homo sapiens) (UniProt Q02297). As to the kind of experiment: small molecules binding neuregulin-1 protein – biochemical, small-molecule microarray, fluorescence 635/667, psychiatric disease protein project, primary screen (AID 1075).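 Note: score combines 667 nm spot fluorescence with signal to noise.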 The settings on record: NRG1 binding, 635 nm fluorescence, higher = more signal.
For assay [7], the system named is Neuregulin-1 EGF-like domain. As to the kind of experiment: small molecules binding NRG1 EGF domain – biochemical, small-molecule microarray, 635 nm fluorescence, primary screen (AID 1081).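 Note: binding of the protein to compounds printed on small-molecule microarray slides.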 The settings on record: higher = more signal.
The nature of assay [8]: FRG1 expression reporter modulators in myotubes – cell-based, C2C12 myotubes, firefly/Renilla luciferase, luminescence, FRG1 inhibition for FSHD, primary screen (AID 1084). The following applies: FRG1 promoter luciferase, higher = more signal, called active from +8 up or from −8 down.
The nature of assay [9]: small molecules captured by biotinylated probe aFST – biochemical, small-molecule microarray, fluorescence 635/667, stem cell growth factor project, primary screen (AID 1086).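 Note: score merges 667 nm fluorescence with signal-to-noise of each printed compound spot.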 The following applies: higher = more signal.
A short description of assay [10]: binders of probe aHhip on microarray, primary screen, stem cell growth factor project, biochemical, small-molecule microarray, fluorescence 635/667 (AID 1087).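 Note: score merges spot fluorescence at 667nm with spot signal to noise ratio.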 The following applies: higher = more signal.

Sequence of Pro-neuregulin-1, membrane-bound isoform (Homo sapiens) (Q02297 whole entry, looked up, the tested form may be a part, canonical isoform): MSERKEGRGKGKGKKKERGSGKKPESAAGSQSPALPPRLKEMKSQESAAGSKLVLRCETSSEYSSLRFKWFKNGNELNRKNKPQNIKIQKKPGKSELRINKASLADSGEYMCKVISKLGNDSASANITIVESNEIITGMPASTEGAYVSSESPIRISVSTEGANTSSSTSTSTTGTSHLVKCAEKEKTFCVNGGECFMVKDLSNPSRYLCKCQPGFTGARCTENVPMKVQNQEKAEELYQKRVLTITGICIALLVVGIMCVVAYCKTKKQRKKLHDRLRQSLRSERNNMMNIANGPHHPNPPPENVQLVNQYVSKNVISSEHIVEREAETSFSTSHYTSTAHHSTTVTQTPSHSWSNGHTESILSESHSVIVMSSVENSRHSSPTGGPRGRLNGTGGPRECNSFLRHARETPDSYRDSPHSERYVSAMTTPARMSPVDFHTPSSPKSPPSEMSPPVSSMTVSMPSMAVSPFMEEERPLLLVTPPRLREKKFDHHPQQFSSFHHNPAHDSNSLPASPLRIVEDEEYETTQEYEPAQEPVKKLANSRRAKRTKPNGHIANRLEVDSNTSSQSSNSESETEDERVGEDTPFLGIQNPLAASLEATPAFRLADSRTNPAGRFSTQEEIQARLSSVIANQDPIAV
Sequence of Neurogenic locus notch homolog protein 2 (Homo sapiens) (Q04721 whole entry, looked up, canonical isoform): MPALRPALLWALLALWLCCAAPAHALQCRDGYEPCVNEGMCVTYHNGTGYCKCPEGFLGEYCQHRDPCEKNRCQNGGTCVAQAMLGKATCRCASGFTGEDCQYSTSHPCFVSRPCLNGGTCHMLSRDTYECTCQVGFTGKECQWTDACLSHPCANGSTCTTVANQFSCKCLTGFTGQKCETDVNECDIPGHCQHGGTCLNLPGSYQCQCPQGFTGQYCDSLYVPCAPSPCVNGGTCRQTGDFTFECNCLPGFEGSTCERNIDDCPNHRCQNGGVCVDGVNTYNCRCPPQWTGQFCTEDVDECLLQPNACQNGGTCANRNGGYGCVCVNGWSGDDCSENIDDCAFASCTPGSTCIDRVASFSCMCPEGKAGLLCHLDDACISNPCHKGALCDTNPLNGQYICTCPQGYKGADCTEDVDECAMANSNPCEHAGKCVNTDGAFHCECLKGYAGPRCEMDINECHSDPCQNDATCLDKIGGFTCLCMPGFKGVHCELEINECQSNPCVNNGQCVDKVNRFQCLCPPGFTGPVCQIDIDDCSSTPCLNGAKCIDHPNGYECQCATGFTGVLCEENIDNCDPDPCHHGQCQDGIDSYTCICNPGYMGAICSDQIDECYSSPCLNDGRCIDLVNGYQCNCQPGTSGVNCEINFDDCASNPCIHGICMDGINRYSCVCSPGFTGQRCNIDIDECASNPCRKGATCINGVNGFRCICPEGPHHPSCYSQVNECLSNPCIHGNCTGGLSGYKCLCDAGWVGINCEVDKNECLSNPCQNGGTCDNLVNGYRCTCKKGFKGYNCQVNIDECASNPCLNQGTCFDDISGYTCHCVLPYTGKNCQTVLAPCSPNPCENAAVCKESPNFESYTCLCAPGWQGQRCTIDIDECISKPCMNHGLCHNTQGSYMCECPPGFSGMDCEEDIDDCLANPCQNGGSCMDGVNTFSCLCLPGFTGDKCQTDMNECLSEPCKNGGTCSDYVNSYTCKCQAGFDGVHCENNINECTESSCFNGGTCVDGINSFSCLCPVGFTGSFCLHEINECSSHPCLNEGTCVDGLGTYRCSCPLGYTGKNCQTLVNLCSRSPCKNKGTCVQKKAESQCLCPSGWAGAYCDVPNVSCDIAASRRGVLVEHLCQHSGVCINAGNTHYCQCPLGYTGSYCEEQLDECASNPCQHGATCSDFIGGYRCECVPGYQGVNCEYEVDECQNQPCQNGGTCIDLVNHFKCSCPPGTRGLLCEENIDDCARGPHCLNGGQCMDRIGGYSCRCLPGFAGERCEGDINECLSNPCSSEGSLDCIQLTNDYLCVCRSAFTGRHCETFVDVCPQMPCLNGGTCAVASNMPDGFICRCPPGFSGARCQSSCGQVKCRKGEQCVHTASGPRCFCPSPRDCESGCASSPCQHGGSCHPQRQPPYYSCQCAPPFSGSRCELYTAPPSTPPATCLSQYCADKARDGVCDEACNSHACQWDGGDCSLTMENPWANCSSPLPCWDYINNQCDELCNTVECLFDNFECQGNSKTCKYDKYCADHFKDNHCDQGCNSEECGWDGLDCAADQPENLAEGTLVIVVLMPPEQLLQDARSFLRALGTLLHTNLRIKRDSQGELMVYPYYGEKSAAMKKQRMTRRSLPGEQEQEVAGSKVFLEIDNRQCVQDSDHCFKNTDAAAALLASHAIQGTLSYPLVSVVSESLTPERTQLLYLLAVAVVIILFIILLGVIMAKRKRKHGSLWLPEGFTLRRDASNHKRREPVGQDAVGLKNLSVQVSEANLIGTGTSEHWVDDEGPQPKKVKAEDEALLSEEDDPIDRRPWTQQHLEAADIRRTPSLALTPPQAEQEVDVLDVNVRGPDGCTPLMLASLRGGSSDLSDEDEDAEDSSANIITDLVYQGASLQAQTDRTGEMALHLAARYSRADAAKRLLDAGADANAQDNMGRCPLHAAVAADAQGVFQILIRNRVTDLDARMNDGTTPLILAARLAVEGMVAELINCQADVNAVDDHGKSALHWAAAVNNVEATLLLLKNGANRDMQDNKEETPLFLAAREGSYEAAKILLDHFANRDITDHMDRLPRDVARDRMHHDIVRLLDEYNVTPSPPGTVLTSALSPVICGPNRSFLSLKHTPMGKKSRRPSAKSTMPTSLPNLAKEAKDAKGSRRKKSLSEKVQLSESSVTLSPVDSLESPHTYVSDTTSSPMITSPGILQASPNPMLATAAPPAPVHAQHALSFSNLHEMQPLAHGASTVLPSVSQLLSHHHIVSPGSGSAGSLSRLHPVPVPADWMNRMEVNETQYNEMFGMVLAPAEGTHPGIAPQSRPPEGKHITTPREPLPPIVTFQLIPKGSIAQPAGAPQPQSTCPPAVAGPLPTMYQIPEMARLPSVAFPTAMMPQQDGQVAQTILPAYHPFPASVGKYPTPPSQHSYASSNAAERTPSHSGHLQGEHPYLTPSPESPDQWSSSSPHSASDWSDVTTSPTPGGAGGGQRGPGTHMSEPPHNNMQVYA

Regarding `O=C(NN=C1C[C@@H](O)[C@@H](O)[C@@H]2[C@@H]3C(=O)N(C[C@@H]4CCCO4)C(=O)[C@@H]3CC[C@@H]12)OCc1ccccc1`, the composite z-score in [1] was -0.51; in assay [2], 2.32; in [3] it was -0.173; in assay [4], -0.522; in assay [5] it was -0.122; in [6], -0.802. In addition, the figures for the composite z-score in [7], in [9] and in assay [10] were 0.631, -0.0104 and -0.0994, respectively. Further, in assay [8], the z-score is -0.891 (inactive).
Turning to `CO[C@@H]1COC(=O)[C@@H](C)COC(=O)[C@@H](C)NC(=O)CC=C[C@@H]1C`, the composite z-score in assay [1] is -0.538; in assay [2] it was 0.544; in assay [3], -0.133; in assay [4], 0.231; in assay [5], 0.198; in assay [6], -0.308. Besides, the composite z-score was 0.675 in assay [7], -0.235 in [9] and -0.342 in assay [10]. In addition, the z-score in assay [8] was 0.156 (inactive).
In the case of `CCOC(=O)[C@H](Cc1ccccc1)NC(=O)CCC1CC(OC(=O)NCc2ccc3c(c2)OCO3)CC2(CCCC(COC(=O)NCCc3ccccc3OC)O2)O1` (stereo not given in full), the composite z-score is -0.259 in assay [1]; 0.058 in [2]; -0.147 in assay [3]; 0.471 in assay [4]; 1.26 in assay [5]; 1.04 in assay [6]. Besides, the composite z-score in assay [7] worked out at 1.1; in [9] it was 0.569; in [10], 0.141. The z-score in [8] is 1.04 (inactive).
Consider `COC(=O)CC=C[C@@H](C)[C@@H](C=NO[C@@H]1O[C@H](COC(C)=O)[C@@H](OC(C)=O)[C@H](OC(C)=O)[C@H]1OC(C)=O)NS(=O)(=O)c1ccc(C)cc1`, for which the composite z-score in assay [1] is -0.486; in assay [2] it was 0.969; in [3], -0.158; in assay [4] it was 0.367; in assay [5], 1.11; in assay [6], -0.993. Moreover, the values for the composite z-score in assay [7], in assay [9] and in [10] were -1.37, 0.068 and -0.0645, respectively. For the same molecule, the z-score in [8] is -0.443 (inactive).
Consider `COc1ccc(C#C[C@@H]2C=C[C@H](OC(C)=O)[C@@H](COC(C)=O)O2)cc1`, for which the composite z-score in assay [1] is -0.068; in [2], 0.101; in assay [3] it was -0.0769; in assay [4], 0.288; in assay [5], 0.395; in assay [6], 0.198. The composite z-score was -0.0975 in [7], -0.0985 in assay [9] and -0.191 in assay [10]. Also, in assay [8], the z-score is 0.742 (inactive).
`CCOC(=O)NN=C1C[C@@H](O)[C@@H](O)[C@@H]2[C@@H]3C(=O)N(C(C)(C)C)C(=O)[C@@H]3CC[C@H]12`: the composite z-score in [1] was -0.306; in assay [2], 0.367; in assay [3] it was -0.163; in [4], 0.255; in assay [5] it was 0.444; in assay [6], -0.135. Moreover, the composite z-score in assay [7] amounted to 0.603; in assay [9], 0.497; in assay [10], 0.0401. The z-score in [8] is -0.848 (inactive).
Regarding `COC(=O)[C@@H]1CC[C@@H](C)[C@H](c2ccc(Br)cc2)N1`, the composite z-score is -0.364 in assay [1]; -0.0471 in assay [2]; -0.163 in [3]; 0.321 in assay [4]; 0.0422 in assay [5]; -0.303 in [6]. The composite z-score in [7] is -0.356; in [9], -0.199; in assay [10], -0.184. Further, in assay [8], the z-score is -1.02 (inactive).
For the molecule `COc1ccc(O[C@H]2C=C[C@@H](c3ccccc3)O[C@@H]2CON=C(C)CCC(=O)OC[C@H]2O[C@H](c3ccccc3)C=C[C@@H]2Oc2ccc(OC)cc2)cc1`, the composite z-score was 0.0321 in assay [1]; -0.543 in [2]; -0.141 in assay [3]; 0.0207 in assay [4]; -1.5 in assay [5]; -0.496 in assay [6]. The composite z-score in [7] is -1.1; in assay [9], -0.677; in [10], -0.0994. Moreover, in assay [8], the z-score is 0.634 (inactive).
As for `CON=C1[C@H]2CCn3c(=O)n(-c4ccccc4)c(=O)n3[C@H]2[C@H](O)[C@@H]2O[C@H]12`, the composite z-score is -0.39 in assay [1]; 0.135 in [2]; -0.0533 in assay [3]; 0.383 in assay [4]; 0.41 in assay [5]; 0.0959 in assay [6]. The results for the composite z-score in assay [7], in [9] and in [10] were 0.561, 0.17 and -0.199, respectively. Besides, the z-score in [8] was -1.17 (inactive).
For the molecule `CC(C)=CCCC(C)=CCON=C1C[C@@H](O)[C@@H](O)[C@@H]2[C@@H]3C(=O)N(Cc4ccccc4)C(=O)[C@@H]3CC[C@@H]12`, the composite z-score in [1] is -0.249; in assay [2], 0.585; in assay [3], -0.0548; in [4], 0.649; in assay [5] it was 0.194; in assay [6] it was 0.34. The composite z-score came to 1.05 in assay [7], 0.172 in assay [9] and 0.204 in [10]. In assay [8], the z-score was 0.365 (inactive).
Consider `CC(C)CON=C1C[C@@H](O)[C@@H](O)[C@@H]2[C@@H]3C(=O)N(c4ccc(F)cc4F)C(=O)[C@@H]3CC[C@H]12`, for which the composite z-score is -0.337 in [1]; 1.29 in assay [2]; -0.214 in [3]; 0.269 in [4]; 0.737 in assay [5]; 0.668 in [6]. The composite z-score was 1.23 in [7], 0.803 in assay [9] and 0.111 in assay [10]. Also, in assay [8], the z-score was -0.858 (inactive).
As to `O=C1[C@H]2[C@H]3[C@H](O)[C@H](O)CC(=NO[C@@H]4O[C@H](CO)[C@@H](O)[C@H](O)[C@H]4O)[C@H]3CC[C@H]2C(=O)N1c1cccc(Oc2ccccc2)c1`, the composite z-score in assay [1] is -0.249; in assay [2] it was 0.128; in assay [3], -0.0867; in assay [4], 0.435; in [5] it was 0.387; in [6], -0.106. For the same molecule, the composite z-score was 0.843 in assay [7], -0.278 in assay [9] and -0.0024 in [10]. For the same molecule, the z-score in assay [8] was 0.0203 (inactive).
As for `C=CC[C@@H]1C=C[C@H](ON=C[C@@H](C)[C@H](OCc2ccccc2)C(C)C)[C@@H](CO)O1`, the composite z-score is -0.227 in [1]; -0.14 in assay [2]; 0.342 in assay [3]; -0.433 in [4]; -1.1 in assay [5]; -0.241 in [6]. Besides, the composite z-score was -0.255 in assay [7], -0.0578 in assay [9] and -0.0618 in assay [10]. Moreover, the z-score in assay [8] was 0.715 (inactive).
In the case of `CON=Cc1ccc(C(=O)N2[C@H](c3ccc(C)cc3)[C@@H](C)CC[C@H]2C(=O)OC)cc1`, the composite z-score was -0.13 in assay [1]; 0.486 in [2]; -0.134 in [3]; 0.363 in assay [4]; 0.489 in assay [5]; 0.424 in [6]. In addition, the figures for the composite z-score in assay [7], in [9] and in assay [10] were 0.843, 0.267 and -0.236, respectively. Moreover, the z-score in assay [8] is 0.0346 (inactive).
Turning to `CCOC(=O)[C@H](Cc1ccccc1)NC(=O)CCC1CC(OC(=O)NCCc2ccc(F)cc2)CC2(CCCC(COC(=O)NCCOC)O2)O1` (stereo not given in full), the composite z-score in [1] was -0.584; in assay [2] it was 0.114; in assay [3], -0.0291; in assay [4], 0.868; in assay [5] it was 1.04; in assay [6], 0.326. Further, the composite z-score in assay [7] is 1.11; in assay [9] it was 0.169; in assay [10], -0.248. In addition, the z-score in assay [8] is 0.753 (inactive).
As to `O=C1C2=CC[C@H]3C(=O)N(c4cccc(Oc5ccccc5)c4)C(=O)[C@H]3[C@H]2[C@H](O)[C@@H]2O[C@H]12`, the composite z-score in assay [1] was -0.476; in assay [2], 0.337; in assay [3], -0.14; in assay [4], 0.258; in [5], -0.139; in [6] it was 0.0597. In addition, the figures for the composite z-score in assay [7], in [9] and in assay [10] were 0.129, 0.373 and -0.184, respectively. The z-score in assay [8] was -0.492 (inactive).
On to `COc1ccc(O[C@@H]2[C@H](O)CO[C@H]2C=Cc2ccccc2)cc1`, for which the composite z-score in assay [1] was -0.323; in assay [2] it was 0.26; in assay [3], -0.113; in [4], 0.649; in [5], -0.625; in assay [6], 0.0515. Besides, the composite z-score in [7] is -0.839; in assay [9] it was -0.367; in [10] it was -0.0994. Also, in [8], the z-score is -1.39 (inactive).
